This note sets out measurements from PubChem BioAssay AID504467 (National Center for Advancing Translational Sciences (NCATS), 2011).

Out of some 330,000 compounds screened, about 7,700 (2.3%) were called active. Roughly 26% stayed inconclusive and do not appear here. The call rests on the fitted dose curve; in most records, active means well fitted inhibition curve with a large enough effect; inconclusive means small, poorly fitted or top-dose-only effect, or effect the other way; inactive means flat fitted curve, though single readings scatter. The entries come from a sample that favours actives as a whole. A call without a number means that no potency is given here.
Potency means the concentration at half of the fitted maximal effect.

The nature of the assay: qHTS screen for small molecules that inhibit ELG1-dependent DNA repair in human embryonic kidney (HEK293T) cells expressing luciferase-tagged ELG1. Further: nearly all actives have a fitted effect of over 55% in size. The settings on record: HEK293T ELG1-luciferase reporter, luminescence, 16 h, DNA damage induced by 5-fluorouridine; series mostly up to 46.1 µM. An outline of the steps: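 Reporter activity after DNA damage by 5-fluorouridine is monitored. Compound-treated cells incubate 16 hr at 37 °C, then ONE-Glo is added for 30 min before luminescence reading.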
Regarding `Cc1ccc2nc(SCC(=O)Nc3cccc4ccccc34)nc(=O)n2c1`, the Potency result is “inactive”.
In the case of `COc1ccc(Cn2c(=S)[nH]c3cc(C(=O)NCCCN4CCOCC4)ccc3c2=O)cc1`, the Potency entry is “inactive”.
With `O=C(Nc1nnc(-c2ccco2)o1)c1ccc(S(=O)(=O)N2CCOCC2)cc1`, the Potency entry is “inactive”.
As to `CCC(C(=O)NC1CCCC1)N(C(=O)Cn1nnc(-c2ccc(C)o2)n1)c1ccc(OC)c(OC)c1` (centres undefined), the Potency entry was “inactive”.
The value for `O=C1[C@H]2[C@@H](c3ccc(Cl)cc3)N3C(=O)N(c4cccc(F)c4)C(=O)[C@@]3(Cc3ccccc3)[C@H]2C(=O)N1C1CCCCC1` was “inactive”; that for `Cc1ccc(Oc2nc(-c3ccccn3)nc3ccccc23)cc1` was 18.3 µM (active).
The value for `COc1ccc(NC(=O)COC(=O)c2n[nH]c3ccccc23)c(OC)c1` was “inactive”; that for `CN1CCN(C(c2cc3cc4c(cc3[nH]c2=O)OCCO4)c2nnnn2C2CCCC2)CC1` (centres undefined) was “inactive”; that for `COc1ccc(CCNC(=O)CCc2cn(C)c3ccccc23)c(OC)c1` was “inactive”.
Take `O=C(CCl)NNc1nc(-c2ccccc2)c2cc(Cl)ccc2n1`: the Potency entry was “inactive”.
Take `COc1ccc(NC(=S)NCc2cccs2)c(OC)c1`: the Potency result was “inactive”.
To `O=C(COC(=O)c1c2c(nc3ccccc13)CCCC2)c1ccc(Br)s1` belongs “inactive”.
With `CCOC(=O)CC1C(=O)NCCN1c1nc2c(C)cccn2c(=O)c1/C=C1\SC(=S)N(C(C)CC)C1=O` (centres undefined), the Potency was 20.6 µM (active).
The value for `NCCN1CCN2C(=O)CN(C(=O)c3ccccc3)CC12` (centres undefined) was “inactive”.
With `Cc1ccc(C(=O)CN2C(=O)NC3(CCOc4ccccc43)C2=O)s1` (centres undefined), the Potency result was “inactive”.
For the compound `CC(C#N)(NC(=O)CN1CCN(S(=O)(=O)c2cc(C(F)(F)F)ccc2Cl)CC1)C1CC1` (centres undefined), the Potency entry is “inactive”.
To `COc1ccc(C(CCN(Cc2ccc(OC)c(OC)c2)C(=O)CCl)c2ccccc2)cc1` (centres undefined) belongs 20.6 µM (active); to `C=CC[C@@H](CC(=O)NCCO)C(=O)N[C@H](C)COC(=O)[C@@H](CC=C)CC(=O)OC(C)(C)C`, “inactive”; to `c1ccc(-c2oc3ncnc(N4CCOCC4)c3c2-c2ccccc2)cc1`, “inactive”.
The value for `CC(C)(C)OC(=O)C[C@H]1C/C=C\C[C@@H](CC(=O)N[C@H](CO)Cc2ccccc2)C(=O)NC[C@@H](c2ccccc2)OC1=O` was “inactive”.
On to `CN(C)S(=O)(=O)c1ccc(N2CCCC2)c(C(=O)Nc2ccc(Br)cc2F)c1`, for which the Potency result was “inactive”.
`COc1ccccc1CNS(=O)(=O)c1cc(C(=O)NCc2ccccn2)c(Cl)cc1Cl`: the Potency entry was “inactive”.
For the compound `CCOc1ccc(NC(=O)CN(C)C(=O)c2cccc(S(=O)(=O)N3CCCC3)c2)cc1OCC`, the Potency result was “inactive”.
As for `CCN(CC)S(=O)(=O)c1ccc(N2CCOCC2)c(NC(=O)C(C)Oc2ccc(F)cc2)c1` (centres undefined), the Potency was 8.2 µM (active).
The value for `COc1cc(OC)cc(-c2c(C#Cc3ccsc3)c3cc(-c4ccc(OC)cc4F)ccc3n2C)c1` was “inactive”; that for `COc1ccccc1CN1CCN(C(c2ccccc2)c2ccccc2)CC1` was “inactive”; that for `O=C(CSc1nc2ccccc2c(=O)n1Cc1ccc(F)cc1)NCC1CCCO1` (centres undefined) was “inactive”.
In the case of `Cc1cccc(Nc2ccccc2C(=O)NCc2ccco2)c1C`, the Potency result was “inactive”.
To `COc1ccc(C2=NN(C(=O)CSc3nc(=O)n4ccc(C)cc4n3)C(c3ccc(C)cc3)C2)cc1` (centres undefined) belongs “inactive”.
The value for `O=C(Nc1ccc(N2CCN(C(=O)C3CC3)CC2)cc1)c1cccs1` was “inactive”.
To `Cc1cc(C)c(NC(=O)CS(=O)CC(=O)Nc2cccnc2)c(C)c1` (centres undefined) belongs “inactive”.
On to `COc1ccc2[nH]c(C(=O)N3CCN(C)CC3)c(C)c2c1`, for which the Potency entry was “inactive”.
In the case of `Cc1cccc(Cn2c(N3CCN(c4ccccc4)CC3)nc3c2c(=O)n(C)c(=O)n3C)c1`, the Potency result is “inactive”.
The value for `COc1cccc(/C=N/Nc2ncc(C(F)(F)F)cc2Cl)c1O` was “inactive”.
In the case of `COc1ccc(NC(=O)Cn2ncn3c(cc4ccccc43)c2=O)c(OC)c1OC`, the Potency result is “inactive”.
On to `CN(c1ccccc1)S(=O)(=O)c1cccc(C(=O)NNC(=O)c2ccncc2)c1`, for which the Potency result is “inactive”.
The value for `Cc1sc2ncnc(N3CCC(C(=O)Nc4ccc(F)cc4Cl)CC3)c2c1C` was 20.6 µM (active); that for `Cn1c(CCN2CCCC2)nc2cc(NS(=O)(=O)c3ccccc3)ccc21` was “inactive”.
Take `CCn1nc(C)c(NC(=O)/C=C/c2ccc(OC)c(COc3ccc(Br)cc3)c2)c1C`: the Potency is 6.51 µM (active).
In the case of `COc1ccc(OC)c(CNC(=O)C2CCCN(c3nc4ccccc4o3)C2)c1` (centres undefined), the Potency entry is “inactive”.
Consider `C=CCC[C@@H](Cc1ccc(F)cc1)C(=O)OC[C@H](Cc1c[nH]c2ccccc12)NC(=O)[C@@H](CC=C)CC(=O)N(CCO)Cc1ccccc1`, for which the Potency is 20.6 µM (active).
For the compound `CSc1nc(-c2ccccc2)nc(C(Cl)Cl)n1`, the Potency is 20.6 µM (active).
Regarding `COc1ccccc1N(C)C(=O)c1cc(S(=O)(=O)N2CCc3ccccc32)cn1C`, the Potency entry is “inactive”.
As for `COc1ccccc1C(=O)N1CC2(C)CC1CC(C)(C)C2` (centres undefined), the Potency entry is “inactive”.
Regarding `COc1ccc(NS(=O)(=O)c2cc(NC(=O)/C=C/c3cc(OC)c(OC)c(OC)c3)ccc2N2CCCCC2)cc1`, the Potency entry was “inactive”.
As for `COc1ccc(OCCCON2C(=O)c3ccccc3C2=O)cc1`, the Potency result is “inactive”.
On to `O=C(CSc1nc2ccccc2c(=O)n1-c1ccc(F)cc1)NC1CC1`, for which the Potency entry was “inactive”.
The value for `COc1ccc(S(=O)(=O)Nc2ccc3oc(C)c(C(C)=O)c3c2)cc1` was 2.59 µM (active); that for `COC(=O)c1cc(Oc2ccc(S(=O)(=O)N3CCOCC3)cc2[N+](=O)[O-])cc(C(=O)OC)c1` was “inactive”.
With `CC(C)(C)n1ncc2c(=O)n(Cc3c(Cl)cccc3Br)cnc21`, the Potency entry is “inactive”.
On to `Cc1c(C(=O)NCCN(C)C)oc2ccc(S(=O)(=O)N3CCCC3)cc12`, for which the Potency entry is “inactive”.
In the case of `CN(c1ccc(OCC(=O)O)cc1)S(=O)(=O)c1ccc2ccccc2c1`, the Potency result was “inactive”.
On to `O=C(Nc1nc(-c2ccc3c(c2)OCO3)cs1)c1ccncc1`, for which the Potency was 7.08 µM (active).
Consider `Cc1ccc(NC(=O)C2CCC(C(C)(C)C)CC2)cc1S(=O)(=O)N1CCOCC1` (centres undefined), for which the Potency is 23.1 µM (active).
To `O=C(CN1CCN(c2ccccn2)CC1)Nc1ccc(Br)cc1` belongs “inactive”; to `CC(C)(C)OC(=O)C[C@@H]1C/C=C\C[C@@H](CC(=O)N[C@@H](CO)Cc2ccccc2)C(=O)N2CCC[C@H]2COC1=O`, “inactive”; to `CN(C(=O)COc1ccccc1)c1nnc(-c2ccncc2)s1`, “inactive”.
In the case of `COc1ccc(OCCNC(=O)c2cc(C3CC3)nc3c2cnn3C(C)C)cc1`, the Potency result is “inactive”.
As to `Cc1nc2ccccc2c(-c2ccccc2)c1C(=O)c1ccccc1`, the Potency result is “inactive”.
With `COc1cc(OC)c(C(=O)OC(C)C(=O)Nc2cc(C(F)(F)F)ccc2Cl)cc1OC` (centres undefined), the Potency is 14.6 µM (active).
For `O=C1COc2ccc(C(=O)COC(=O)c3ccccc3Cl)cc2N1`, the Potency result was “inactive”.
The value for `CCOCC(=O)Nc1sc2c(c1C(=O)OCC)CCCC2` was “inactive”; that for `O=C(NCCc1c[nH]c2ccccc12)C1CCN(Cc2ccc(Br)cc2)CC1` was “inactive”.
To `N#CC1=C(N)Oc2c(ccc3cccnc23)C1c1ccncc1` (centres undefined) belongs 9.2 µM (active).
